According to PubChem BioAssay (NCI):
Several values for one entry are separate records, joined by “and”; a condition that tells them apart may be missing. Equal entries are not always repeated. Compounds without any hit were thinned out: in the full panel of roughly 79,000, 15% have a hit. Values without a mark were called inactive. Activity calls are given as the source filed them. No stated cut-off is given here; in the data, active means growth inhibition above about 70%; inactive means the rest.

How the values were obtained:
[1] = NCI Yeast Anticancer Drug Screen. Data for the rad52 strain (AID 147);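 further: 0% = growth of vehicle-treated control cultures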; conditions: S. cerevisiae rad52 mutant growth inhibition, hits give high values
Summary of the method: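 Screen used a yeast mutant impaired in DNA repair. After compound exposure, growth was measured. Values reflect inhibition compared with vehicle-treated cells.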

[2] = NCI Yeast Anticancer Drug Screen. Data for the rad50EPP+ strain (AID 151);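 further: 0% = growth of vehicle-treated control cultures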; conditions: S. cerevisiae rad50 mutant strain, hits give high values
Summary of the method: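 Exposing the rad50EPP+ strain to each compound, growth was compared with vehicle-only cultures to give inhibition.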

[3] = NCI Yeast Anticancer Drug Screen. Data for the mgt1 strain (AID 153); conditions: S. cerevisiae mgt1 mutant growth inhibition, hits give high values
Summary of the method: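 Genetically defined yeast (mgt1) treated with compound; inhibition of growth expressed against vehicle-treated controls.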

[4] = NCI Yeast Anticancer Drug Screen. Data for the rad50 strain (AID 155);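 further: 0% = growth of vehicle-only cultures of the same strain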; conditions: S. cerevisiae rad50 strain growth inhibition, hits give high values
Summary of the method: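 DNA repair mutant yeast, compound exposure, growth read-out; inhibition is taken relative to vehicle.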

[5] = NCI Yeast Anticancer Drug Screen. Data for the mec2-1 strain (AID 157); conditions: S. cerevisiae mec2-1 strain, hits give high values
Summary of the method: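 Readout is yeast growth inhibition, normalised to vehicle-treated controls, in the mec2-1 strain exposed to compound.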

[6] = NCI Yeast Anticancer Drug Screen. Data for the rad14 strain (AID 159);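 further: 0% = growth of vehicle-treated control cultures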; conditions: S. cerevisiae rad14 strain growth inhibition, hits give high values
Summary of the method: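 DNA repair-defective yeast, compound-exposed; % growth inhibition derived by comparison with vehicle-treated controls.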

[7] = NCI Yeast Anticancer Drug Screen. Data for the sgs1 mgt1 strain (AID 161);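 further: 0% = growth of cultures given vehicle only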; conditions: S. cerevisiae sgs1 mgt1 strain, hits give high values
Summary of the method: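 Percent growth inhibition was derived by comparing compound-exposed mutant yeast with vehicle-exposed cultures. The strain carries alterations in DNA damage repair.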

[8] = NCI Yeast Anticancer Drug Screen. Data for the CLN2oe strain (AID 163);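 further: 0% = growth of vehicle-only control cultures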; conditions: S. cerevisiae CLN2oe strain, hits give high values
Summary of the method: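 Values reflect how much compound exposure reduced yeast growth, referenced to vehicle-exposed cells. Assay organism is a strain with a defined genetic change affecting cell-cycle control.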

[9] = NCI Yeast Anticancer Drug Screen. Data for the cln2 rad14 strain (AID 165);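 further: 0% = growth equal to vehicle treated cultures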; conditions: S. cerevisiae cln2 rad14 strain, hits give high values
Summary of the method: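 Relative to vehicle controls, growth inhibition of compound-treated cln2 rad14 yeast was recorded.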

[10] = NCI Yeast Anticancer Drug Screen. Data for the bub3 strain (AID 167); conditions: S. cerevisiae bub3 mutant strain, hits give high values
Summary of the method: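 In this screen, a yeast mutant lacking normal mitotic checkpoint function is challenged with compound. Relative growth versus vehicle gives the inhibition value.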

[11] = NCI Yeast Anticancer Drug Screen. Data for the wt2 strain (AID 169);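 further: 0% = growth of vehicle-treated yeast cultures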; conditions: S. cerevisiae wt2 strain growth inhibition, hits give high values
Summary of the method: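 Values express reduction in yeast growth under compound treatment, referenced to vehicle-treated cells.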

[12] = NCI Yeast Anticancer Drug Screen. Data for the mlh1 strain (AID 171);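 further: 0% = growth of vehicle-treated control cultures of the same strain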; conditions: S. cerevisiae mlh1 strain growth inhibition, hits give high values
Summary of the method: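 Steps: expose the defined-mutant yeast strain to compound; expose a parallel culture to vehicle; measure growth; express compound effect as inhibition relative to the vehicle culture.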

[13] = NCI Yeast Anticancer Drug Screen. Data for the sgs1 strain (AID 173);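 further: 0% = growth of vehicle-only control cultures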; conditions: S. cerevisiae sgs1 mutant, hits give high values
Summary of the method: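 Treat defined-mutant yeast with compound; measure growth; calculate inhibition relative to vehicle-treated cells.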

[14] = NCI Yeast Anticancer Drug Screen. Data for the mlh1 rad18 strain (AID 175); conditions: S. cerevisiae mlh1 rad18 strain growth inhibition, hits give high values
Summary of the method: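 Test agents were incubated with a yeast strain of defined genotype (DNA damage repair defect). Inhibition of growth was derived by comparison with vehicle-exposed cultures.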

[15] = NCI Yeast Anticancer Drug Screen. Data for the rad18 strain (AID 177); conditions: S. cerevisiae rad18 mutant growth inhibition, hits give high values
Summary of the method: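 A genetically defined yeast mutant impaired in DNA damage repair was treated with test compounds, then its growth was measured against cultures receiving vehicle alone.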

[16] = at 5.0 µM (retest, dose inferred, filed as 0.5)
[17] = at 50.0 µM (retest, dose inferred, filed as 5.0)

**Q.** With O=S(=O)(O)/C(=C\c1ccccc1)c1ccccc1 (tested in a mixture with another compound) as the compound, how does the growth inhibition ([1]; at 1.2 µM) read?
**A.** -3%

**Q.** What about the growth inhibition ([1]; at 3.7 µM) of the same compound?
**A.** -2%

**Q.** And the growth inhibition ([1]; at 11.0 µM)?
**A.** -6%

**Q.** And the growth inhibition ([1]; at 33.0 µM)?
**A.** -5%

**Q.** What about the growth inhibition ([1]; at 100.0 µM) of the same compound?
**A.** -8%

**Q.** And the growth inhibition ([2]; at 1.2 µM)?
**A.** -3%

**Q.** What about the growth inhibition ([2]; at 3.7 µM) of the same compound?
**A.** -2%

**Q.** What about the growth inhibition ([2]; at 11.0 µM) of the same compound?
**A.** -3%

**Q.** And the growth inhibition ([2]; at 33.0 µM)?
**A.** -3%

**Q.** What about the growth inhibition ([2]; at 100.0 µM) of the same compound?
**A.** 3%

**Q.** What about the growth inhibition ([3]; at 1.2 µM) of the same compound?
**A.** 0%

**Q.** What about the growth inhibition ([3]; at 3.7 µM) of the same compound?
**A.** -1%

**Q.** And the growth inhibition ([3]; at 11.0 µM)?
**A.** -1%

**Q.** And the growth inhibition ([3]; at 33.0 µM)?
**A.** -2%

**Q.** And the growth inhibition ([3]; at 100.0 µM)?
**A.** -2%

**Q.** And the growth inhibition ([4]; at 1.2 µM)?
**A.** 0%

**Q.** And the growth inhibition ([4]; at 3.7 µM)?
**A.** -5%

**Q.** What about the growth inhibition [4, 16] of the same compound?
**A.** 15%

**Q.** And the growth inhibition ([4]; at 11.0 µM)?
**A.** 1%

**Q.** What about the growth inhibition ([4]; at 33.0 µM) of the same compound?
**A.** -5%

**Q.** And the growth inhibition [4, 17]?
**A.** 15%

**Q.** What about the growth inhibition ([4]; at 50.0 µM) of the same compound?
**A.** -10.3% and -8% and 14.8%

**Q.** And the growth inhibition ([4]; at 100.0 µM)?
**A.** -4%

**Q.** What about the growth inhibition ([5]; at 1.2 µM) of the same compound?
**A.** -3%

**Q.** And the growth inhibition ([5]; at 3.7 µM)?
**A.** -2%

**Q.** And the growth inhibition [5, 16]?
**A.** 24%

**Q.** And the growth inhibition ([5]; at 11.0 µM)?
**A.** -3%

**Q.** And the growth inhibition ([5]; at 33.0 µM)?
**A.** -2%

**Q.** What about the growth inhibition [5, 17] of the same compound?
**A.** 24%

**Q.** And the growth inhibition ([5]; at 50.0 µM)?
**A.** 2.1% and -4.7% and -21.4%

**Q.** What about the growth inhibition ([5]; at 100.0 µM) of the same compound?
**A.** 10%

**Q.** And the growth inhibition ([6]; at 1.2 µM)?
**A.** 0%

**Q.** And the growth inhibition ([6]; at 3.7 µM)?
**A.** 0%

**Q.** What about the growth inhibition ([6]; at 11.0 µM) of the same compound?
**A.** 2%

**Q.** And the growth inhibition ([6]; at 33.0 µM)?
**A.** -7%

**Q.** What about the growth inhibition ([6]; at 100.0 µM) of the same compound?
**A.** 3%

**Q.** What about the growth inhibition [7, 16] of the same compound?
**A.** 12%

**Q.** And the growth inhibition [7, 17]?
**A.** 3%

**Q.** What about the growth inhibition ([7]; at 50.0 µM) of the same compound?
**A.** -28.2% and -11.8% and -14.2%

**Q.** What about the growth inhibition ([8]; at 1.2 µM) of the same compound?
**A.** -3%

**Q.** And the growth inhibition ([8]; at 3.7 µM)?
**A.** -1%

**Q.** And the growth inhibition ([8]; at 11.0 µM)?
**A.** -5%

**Q.** What about the growth inhibition ([8]; at 33.0 µM) of the same compound?
**A.** -7%

**Q.** What about the growth inhibition ([8]; at 100.0 µM) of the same compound?
**A.** 2%

**Q.** And the growth inhibition [9, 16]?
**A.** 55%

**Q.** And the growth inhibition [9, 17]?
**A.** 23%

**Q.** What about the growth inhibition ([9]; at 50.0 µM) of the same compound?
**A.** 28.4% and 15.9% and 9.35%

**Q.** And the growth inhibition ([10]; at 1.2 µM)?
**A.** -11%

**Q.** What about the growth inhibition ([10]; at 3.7 µM) of the same compound?
**A.** -6%

**Q.** And the growth inhibition [10, 16]?
**A.** 97% (active)

**Q.** What about the growth inhibition ([10]; at 11.0 µM) of the same compound?
**A.** -30%

**Q.** What about the growth inhibition ([10]; at 33.0 µM) of the same compound?
**A.** 19%

**Q.** And the growth inhibition [10, 17]?
**A.** 95% (active)

**Q.** And the growth inhibition ([10]; at 50.0 µM)?
**A.** -19.1% and -0.25% and 3.5%

**Q.** And the growth inhibition ([10]; at 100.0 µM)?
**A.** 1%

**Q.** What about the growth inhibition ([11]; at 1.2 µM) of the same compound?
**A.** -2%

**Q.** And the growth inhibition ([11]; at 3.7 µM)?
**A.** 0%

**Q.** And the growth inhibition ([11]; at 11.0 µM)?
**A.** -4%

**Q.** What about the growth inhibition ([11]; at 33.0 µM) of the same compound?
**A.** -2%

**Q.** What about the growth inhibition ([11]; at 100.0 µM) of the same compound?
**A.** -2%

**Q.** And the growth inhibition ([12]; at 1.2 µM)?
**A.** 0%

**Q.** And the growth inhibition ([12]; at 3.7 µM)?
**A.** 2%

**Q.** And the growth inhibition ([12]; at 11.0 µM)?
**A.** 1%

**Q.** And the growth inhibition ([12]; at 33.0 µM)?
**A.** -22%

**Q.** What about the growth inhibition ([12]; at 100.0 µM) of the same compound?
**A.** 10%

**Q.** What about the growth inhibition ([13]; at 1.2 µM) of the same compound?
**A.** 0%

**Q.** What about the growth inhibition ([13]; at 3.7 µM) of the same compound?
**A.** -1%

**Q.** And the growth inhibition ([13]; at 11.0 µM)?
**A.** -2%

**Q.** And the growth inhibition ([13]; at 33.0 µM)?
**A.** -5%

**Q.** What about the growth inhibition ([13]; at 100.0 µM) of the same compound?
**A.** -4%

**Q.** And the growth inhibition [14, 16]?
**A.** 39%

**Q.** And the growth inhibition [14, 17]?
**A.** 4%

**Q.** What about the growth inhibition ([14]; at 50.0 µM) of the same compound?
**A.** 8.8% and -6.15% and -15.1%

**Q.** What about the growth inhibition ([15]; at 1.2 µM) of the same compound?
**A.** -2%

**Q.** And the growth inhibition ([15]; at 3.7 µM)?
**A.** 2%

**Q.** What about the growth inhibition ([15]; at 11.0 µM) of the same compound?
**A.** 5%

**Q.** What about the growth inhibition ([15]; at 33.0 µM) of the same compound?
**A.** -5%

**Q.** And the growth inhibition ([15]; at 100.0 µM)?
**A.** -11%
